Source: article PMC7862700, “An all-to-all approach to the identification of sequence-specific readers for epigenetic DNA modifications on cytosine”

Key:
Experiment in all cases: DAPPL (digital affinity profiling via proximity ligation, sequencing); 10 mM Tris-HCl pH 7.5, 50 mM NaCl, 1 mM DTT, 4% glycerol, room temperature, 30 min; GST-TFs on glutathione beads, 16-mer random dsDNA library, 0.1% formaldehyde crosslink after washing; high values mean tight binding
Conditions in all cases: protein: recombinant; tags: N-terminal GST; dsDNA, one strand shown
[1] = target: SPI1 (Homo sapiens, UniProt P17947 1-270)
Procedure, shortened: (§1)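 Sequencing on an Illumina NextSeq500 followed washing, crosslinking with 0.1% formaldehyde, proximity ligation (BsaI/T4 ligase, 1 h, 37 °C) and PCR amplification of pools that had been incubated for 30 min at room temperature with 200 nmole of a random double-stranded 16-mer DNA library in Tris/NaCl/DTT/glycerol buffer. Each pool held DNA-barcoded human transcription factors, expressed in yeast as GST fusions and captured on glutathione beads, plus a tag-only sample. Binding signal is a hexamer's read frequency for a factor divided by its frequency in the tag-only sample.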

[2] = target: SPIB (Homo sapiens, UniProt Q01892 1-262)
Procedure, shortened: as §1

[3] = target: T1, FEV (Homo sapiens, UniProt Q99581 1-238)
T1 sequence: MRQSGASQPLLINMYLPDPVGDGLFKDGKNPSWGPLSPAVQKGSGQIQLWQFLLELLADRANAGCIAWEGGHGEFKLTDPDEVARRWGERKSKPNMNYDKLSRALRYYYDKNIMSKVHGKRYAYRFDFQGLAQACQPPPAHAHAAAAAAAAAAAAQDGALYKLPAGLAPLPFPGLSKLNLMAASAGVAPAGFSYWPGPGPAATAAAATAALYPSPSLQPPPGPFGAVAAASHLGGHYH
Procedure, shortened: as §1

[4] = target: ELF4 (Homo sapiens, UniProt Q99607 1-663)
Procedure, shortened: as §1

[5] = target: T2, ETV2 (Homo sapiens, UniProt O00321 1-342)
T2 sequence: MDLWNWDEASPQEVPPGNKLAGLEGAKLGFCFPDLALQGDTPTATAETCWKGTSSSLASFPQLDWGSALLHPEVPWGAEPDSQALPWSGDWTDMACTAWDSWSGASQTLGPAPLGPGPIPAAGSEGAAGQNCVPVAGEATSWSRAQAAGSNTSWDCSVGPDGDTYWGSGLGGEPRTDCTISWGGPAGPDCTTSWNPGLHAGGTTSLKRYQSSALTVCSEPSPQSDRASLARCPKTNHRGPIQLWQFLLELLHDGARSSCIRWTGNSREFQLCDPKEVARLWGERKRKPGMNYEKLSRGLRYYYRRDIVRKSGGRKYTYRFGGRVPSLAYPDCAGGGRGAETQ
Procedure, shortened: as §1

[6] = target: T3, ERF (Homo sapiens, UniProt P50548 1-548)
T3 sequence: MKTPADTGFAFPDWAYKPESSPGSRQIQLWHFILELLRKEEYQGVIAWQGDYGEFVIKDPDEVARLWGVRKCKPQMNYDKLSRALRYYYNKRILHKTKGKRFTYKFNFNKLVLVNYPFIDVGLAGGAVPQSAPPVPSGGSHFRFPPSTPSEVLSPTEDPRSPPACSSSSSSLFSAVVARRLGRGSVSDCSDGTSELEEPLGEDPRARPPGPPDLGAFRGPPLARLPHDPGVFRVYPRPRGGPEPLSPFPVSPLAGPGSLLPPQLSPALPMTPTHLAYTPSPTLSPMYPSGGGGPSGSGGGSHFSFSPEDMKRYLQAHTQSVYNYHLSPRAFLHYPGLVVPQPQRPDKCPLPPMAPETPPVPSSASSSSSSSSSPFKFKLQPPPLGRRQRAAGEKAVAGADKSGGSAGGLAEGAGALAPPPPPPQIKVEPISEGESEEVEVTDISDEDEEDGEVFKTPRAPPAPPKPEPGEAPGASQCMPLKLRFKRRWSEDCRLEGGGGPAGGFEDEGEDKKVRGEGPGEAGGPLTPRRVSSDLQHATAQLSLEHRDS
Procedure, shortened: as §1

[7] = target: T4, ETS2 (Homo sapiens, UniProt P15036 1-469)
T4 sequence: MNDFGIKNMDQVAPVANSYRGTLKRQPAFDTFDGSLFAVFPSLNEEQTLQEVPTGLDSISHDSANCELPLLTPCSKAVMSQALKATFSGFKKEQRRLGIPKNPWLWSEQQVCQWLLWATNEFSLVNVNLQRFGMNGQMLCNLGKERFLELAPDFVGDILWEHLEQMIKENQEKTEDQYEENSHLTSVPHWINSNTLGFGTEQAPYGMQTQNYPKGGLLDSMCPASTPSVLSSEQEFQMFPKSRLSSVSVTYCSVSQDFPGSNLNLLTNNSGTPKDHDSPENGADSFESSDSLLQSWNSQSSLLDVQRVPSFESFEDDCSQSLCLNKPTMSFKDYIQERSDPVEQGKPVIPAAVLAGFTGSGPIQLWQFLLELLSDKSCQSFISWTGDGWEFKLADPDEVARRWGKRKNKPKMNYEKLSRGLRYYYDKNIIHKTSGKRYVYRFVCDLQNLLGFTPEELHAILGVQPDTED
Procedure, shortened: as §1

[8] = target: T5, ELK1 (Homo sapiens, UniProt P19419 1-428)
T5 sequence: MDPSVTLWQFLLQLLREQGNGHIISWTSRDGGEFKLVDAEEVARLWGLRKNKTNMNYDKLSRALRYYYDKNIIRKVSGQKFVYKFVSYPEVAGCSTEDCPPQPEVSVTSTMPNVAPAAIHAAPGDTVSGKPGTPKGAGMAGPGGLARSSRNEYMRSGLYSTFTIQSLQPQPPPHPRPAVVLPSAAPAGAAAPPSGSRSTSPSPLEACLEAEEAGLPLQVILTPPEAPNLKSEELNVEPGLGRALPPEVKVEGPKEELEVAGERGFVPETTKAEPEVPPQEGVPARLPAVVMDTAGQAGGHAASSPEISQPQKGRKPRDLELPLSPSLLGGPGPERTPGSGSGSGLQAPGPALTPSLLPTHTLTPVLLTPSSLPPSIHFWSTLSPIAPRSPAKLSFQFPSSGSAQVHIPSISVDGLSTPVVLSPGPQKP
Procedure, shortened: as §1

[9] = target: T6, GABPA (Homo sapiens, UniProt Q06546 1-454)
T6 sequence: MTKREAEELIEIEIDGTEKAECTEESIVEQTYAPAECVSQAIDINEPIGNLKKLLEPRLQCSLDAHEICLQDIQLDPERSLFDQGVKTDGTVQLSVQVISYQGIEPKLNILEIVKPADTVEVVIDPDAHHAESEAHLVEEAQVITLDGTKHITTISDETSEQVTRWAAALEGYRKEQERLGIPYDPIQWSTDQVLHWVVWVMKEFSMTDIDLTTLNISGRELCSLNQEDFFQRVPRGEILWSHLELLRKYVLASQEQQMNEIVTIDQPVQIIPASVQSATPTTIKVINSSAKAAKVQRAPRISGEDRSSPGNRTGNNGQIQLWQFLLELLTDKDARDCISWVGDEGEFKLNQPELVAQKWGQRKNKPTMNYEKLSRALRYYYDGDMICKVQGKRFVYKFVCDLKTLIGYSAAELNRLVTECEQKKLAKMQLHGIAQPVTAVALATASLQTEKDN
Procedure, shortened: as §1

[10] = target: T7, ERG (Homo sapiens, UniProt P11308 1-479)
T7 sequence: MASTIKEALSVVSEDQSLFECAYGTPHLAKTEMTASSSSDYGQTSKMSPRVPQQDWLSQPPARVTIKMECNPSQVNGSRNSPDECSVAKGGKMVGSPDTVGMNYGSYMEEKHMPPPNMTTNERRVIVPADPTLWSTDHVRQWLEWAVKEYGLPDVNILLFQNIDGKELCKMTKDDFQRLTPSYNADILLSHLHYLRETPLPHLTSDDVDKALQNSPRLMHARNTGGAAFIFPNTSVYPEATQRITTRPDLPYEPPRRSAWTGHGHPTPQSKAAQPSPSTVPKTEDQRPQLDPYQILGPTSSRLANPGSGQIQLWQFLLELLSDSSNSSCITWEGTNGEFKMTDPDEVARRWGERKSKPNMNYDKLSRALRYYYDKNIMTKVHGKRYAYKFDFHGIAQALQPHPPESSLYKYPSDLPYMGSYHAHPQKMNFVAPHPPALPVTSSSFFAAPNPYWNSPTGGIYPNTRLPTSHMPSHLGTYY
Procedure, shortened: as §1

[11] = target: ELF1 (Homo sapiens, UniProt P32519 1-619)
Procedure, shortened: as §1

[12] = target: T8, ELK3 (Homo sapiens, UniProt P41970 1-407)
T8 sequence: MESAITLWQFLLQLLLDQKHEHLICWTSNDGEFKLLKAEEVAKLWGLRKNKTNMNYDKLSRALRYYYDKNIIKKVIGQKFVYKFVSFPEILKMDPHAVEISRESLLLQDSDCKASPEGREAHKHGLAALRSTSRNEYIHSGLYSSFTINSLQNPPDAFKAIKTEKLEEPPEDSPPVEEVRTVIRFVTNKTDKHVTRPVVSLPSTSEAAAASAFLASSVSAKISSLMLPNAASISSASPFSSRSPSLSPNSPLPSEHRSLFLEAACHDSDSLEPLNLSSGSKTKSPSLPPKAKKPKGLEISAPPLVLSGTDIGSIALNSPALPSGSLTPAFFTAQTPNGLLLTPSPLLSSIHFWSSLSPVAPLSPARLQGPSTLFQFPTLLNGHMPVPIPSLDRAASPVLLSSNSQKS
Procedure, shortened: as §1

[13] = target: T9, ELK4 (Homo sapiens, UniProt P28324-2 1-405)
T9 sequence: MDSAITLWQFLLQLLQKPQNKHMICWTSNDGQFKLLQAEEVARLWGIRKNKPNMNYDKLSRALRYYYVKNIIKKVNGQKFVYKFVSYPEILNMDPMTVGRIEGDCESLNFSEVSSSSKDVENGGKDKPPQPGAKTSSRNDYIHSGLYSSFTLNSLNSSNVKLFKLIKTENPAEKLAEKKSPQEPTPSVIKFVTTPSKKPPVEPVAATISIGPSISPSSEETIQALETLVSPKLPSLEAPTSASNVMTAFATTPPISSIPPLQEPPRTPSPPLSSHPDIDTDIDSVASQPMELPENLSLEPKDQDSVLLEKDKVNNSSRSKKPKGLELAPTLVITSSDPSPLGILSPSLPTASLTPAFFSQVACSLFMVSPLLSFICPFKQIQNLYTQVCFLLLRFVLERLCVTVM
Procedure, shortened: as §1

[14] = target: T10, ELF3 (Homo sapiens, UniProt P78545 1-371)
T10 sequence: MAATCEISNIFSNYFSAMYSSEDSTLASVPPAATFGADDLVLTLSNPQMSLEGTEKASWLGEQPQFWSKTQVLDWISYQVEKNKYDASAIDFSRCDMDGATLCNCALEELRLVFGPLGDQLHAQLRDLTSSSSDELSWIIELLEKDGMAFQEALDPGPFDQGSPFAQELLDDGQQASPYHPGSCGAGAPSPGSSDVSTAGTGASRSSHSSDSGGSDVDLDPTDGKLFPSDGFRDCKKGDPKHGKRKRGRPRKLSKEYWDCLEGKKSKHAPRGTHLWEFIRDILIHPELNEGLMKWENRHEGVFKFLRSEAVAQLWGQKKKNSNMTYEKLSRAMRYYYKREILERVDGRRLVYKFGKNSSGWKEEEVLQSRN
Procedure, shortened: as §1

[15] = target: ETV1 (Homo sapiens, UniProt P50549 1-477)
Procedure, shortened: as §1

Sequence of ELF4 (Q99607 whole entry): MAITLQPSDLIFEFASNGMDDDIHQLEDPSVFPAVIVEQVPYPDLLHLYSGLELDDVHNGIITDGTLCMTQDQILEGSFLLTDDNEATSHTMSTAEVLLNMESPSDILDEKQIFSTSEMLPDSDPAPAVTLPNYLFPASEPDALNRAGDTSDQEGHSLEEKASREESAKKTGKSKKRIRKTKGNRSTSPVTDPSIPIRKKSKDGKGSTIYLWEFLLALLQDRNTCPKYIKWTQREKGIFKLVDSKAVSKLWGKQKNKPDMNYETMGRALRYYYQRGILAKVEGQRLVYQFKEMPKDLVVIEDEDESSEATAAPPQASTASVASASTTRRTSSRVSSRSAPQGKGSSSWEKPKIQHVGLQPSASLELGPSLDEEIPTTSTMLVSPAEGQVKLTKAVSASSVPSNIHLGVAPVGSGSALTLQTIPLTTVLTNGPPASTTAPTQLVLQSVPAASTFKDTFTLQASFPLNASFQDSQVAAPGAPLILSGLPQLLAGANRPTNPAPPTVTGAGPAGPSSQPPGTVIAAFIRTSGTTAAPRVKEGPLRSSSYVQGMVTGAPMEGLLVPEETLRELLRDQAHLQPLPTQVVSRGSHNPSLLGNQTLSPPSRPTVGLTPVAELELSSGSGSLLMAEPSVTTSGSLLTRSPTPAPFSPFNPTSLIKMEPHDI
Sequence of ELF1 (P32519 whole entry): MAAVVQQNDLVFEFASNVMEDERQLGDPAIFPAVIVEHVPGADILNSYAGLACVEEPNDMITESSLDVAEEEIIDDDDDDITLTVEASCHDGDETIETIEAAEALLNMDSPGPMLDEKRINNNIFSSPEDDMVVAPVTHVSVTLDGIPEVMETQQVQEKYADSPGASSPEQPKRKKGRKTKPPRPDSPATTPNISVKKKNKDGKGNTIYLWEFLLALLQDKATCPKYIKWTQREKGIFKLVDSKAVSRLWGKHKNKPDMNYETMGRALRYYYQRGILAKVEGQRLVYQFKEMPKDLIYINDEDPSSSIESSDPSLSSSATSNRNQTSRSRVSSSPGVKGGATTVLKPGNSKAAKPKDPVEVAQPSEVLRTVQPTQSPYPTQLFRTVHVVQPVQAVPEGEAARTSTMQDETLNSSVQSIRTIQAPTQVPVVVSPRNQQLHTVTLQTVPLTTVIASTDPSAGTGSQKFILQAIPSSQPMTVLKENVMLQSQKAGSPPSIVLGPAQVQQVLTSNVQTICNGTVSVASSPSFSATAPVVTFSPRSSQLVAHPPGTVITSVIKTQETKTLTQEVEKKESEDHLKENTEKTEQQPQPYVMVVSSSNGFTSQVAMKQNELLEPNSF
Sequence of SPIB (Q01892 whole entry): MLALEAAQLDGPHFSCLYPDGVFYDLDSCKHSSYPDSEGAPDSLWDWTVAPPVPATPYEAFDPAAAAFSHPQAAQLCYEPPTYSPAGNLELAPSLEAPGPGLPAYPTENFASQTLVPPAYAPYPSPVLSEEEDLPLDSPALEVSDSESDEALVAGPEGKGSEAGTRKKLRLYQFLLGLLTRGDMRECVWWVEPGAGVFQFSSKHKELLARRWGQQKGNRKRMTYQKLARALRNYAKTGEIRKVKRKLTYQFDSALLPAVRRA
Sequence of ETV1 (P50549 whole entry): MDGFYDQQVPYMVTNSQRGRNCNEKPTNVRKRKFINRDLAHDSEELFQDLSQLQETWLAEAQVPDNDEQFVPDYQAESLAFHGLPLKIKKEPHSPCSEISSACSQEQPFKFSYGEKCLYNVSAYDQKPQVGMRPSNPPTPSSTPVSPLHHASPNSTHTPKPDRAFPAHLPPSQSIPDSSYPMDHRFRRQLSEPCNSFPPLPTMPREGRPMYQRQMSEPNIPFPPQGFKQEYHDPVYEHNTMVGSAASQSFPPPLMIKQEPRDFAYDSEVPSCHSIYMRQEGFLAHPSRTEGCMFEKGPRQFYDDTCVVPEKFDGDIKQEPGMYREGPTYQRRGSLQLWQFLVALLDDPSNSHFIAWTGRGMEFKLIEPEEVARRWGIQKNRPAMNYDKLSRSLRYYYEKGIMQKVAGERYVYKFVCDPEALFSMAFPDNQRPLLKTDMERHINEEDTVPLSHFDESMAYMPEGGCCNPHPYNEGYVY

Sequence	binding signal [1]	binding signal [2]	binding signal [3]	binding signal [4]	binding signal [5]	binding signal [6]	binding signal [7]	binding signal [8]	binding signal [9]	binding signal [10]	binding signal [11]	binding signal [12]	binding signal [13]	binding signal [14]	binding signal [15]
GTTAGC	1.01 fold enrichment (6-mer frequency, TF over GST control)	1 fold enrichment (6-mer frequency, TF over GST control)	1 fold enrichment (6-mer frequency, TF over GST control)	1.06 fold enrichment (6-mer frequency, TF over GST control)	1.17 fold enrichment (6-mer frequency, TF over GST control)	1.02 fold enrichment (6-mer frequency, TF over GST control)	1.01 fold enrichment (6-mer frequency, TF over GST control)								
CAATGA				1.01 fold enrichment (6-mer frequency, TF over GST control)		1.06 fold enrichment (6-mer frequency, TF over GST control)	1.03 fold enrichment (6-mer frequency, TF over GST control)	1.04 fold enrichment (6-mer frequency, TF over GST control)	1.05 fold enrichment (6-mer frequency, TF over GST control)	1.03 fold enrichment (6-mer frequency, TF over GST control)	1.06 fold enrichment (6-mer frequency, TF over GST control)	1.04 fold enrichment (6-mer frequency, TF over GST control)	1.12 fold enrichment (6-mer frequency, TF over GST control)	1.15 fold enrichment (6-mer frequency, TF over GST control)	1.01 fold enrichment (6-mer frequency, TF over GST control)
